Reference: paper PMC9911399, “Two distinct binding modes provide the RNA-binding protein RbFox with extraordinary sequence specificity”
Numbering of substitutions follows the chain as printed; changes in the protein carry UniProt numbers. In all, about 16,000 sequences were measured (“ka relative to ugcaugu”: median about 0.0091, highest 2% from about 0.032 on). The full list was thinned out, with the highest values kept by preference.

B1: AUUCACC (DNA:RNA)
RNA: GGGAGACCGGAAUUCAGAUUGUCCAUUCACCUUAAAUCCCGUCGUAGCCACCA
DNA 1: CAATCTGAATTCCGGTCTCCC
DNA 2: TGGTGGCTACGACGGGATT
B2: GAGUUGU (DNA:RNA)
RNA: GGGAGACCGGAAUUCAGAUUGUCCGAGUUGUUUAAAUCCCGUCGUAGCCACCA
DNA 1: CAATCTGAATTCCGGTCTCCC
DNA 2: TGGTGGCTACGACGGGATT
B3: CAACGAU (DNA:RNA)
RNA: B2 RNA with G25C, G27A, U28C, U29G, G30A
DNA 1: CAATCTGAATTCCGGTCTCCC
DNA 2: TGGTGGCTACGACGGGATT
B4: AACCAAC (DNA:RNA)
RNA: B1 RNA with U26A, U27C, C30A
DNA 1: CAATCTGAATTCCGGTCTCCC
DNA 2: TGGTGGCTACGACGGGATT
B5: GAAACCA (DNA:RNA)
RNA: B2 RNA with G27A, U28A, U29C, G30C, U31A
DNA 1: CAATCTGAATTCCGGTCTCCC
DNA 2: TGGTGGCTACGACGGGATT
B6: UUUAAUU (DNA:RNA)
RNA: B1 RNA with A25U, C28A, C30U, C31U
DNA 1: CAATCTGAATTCCGGTCTCCC
DNA 2: TGGTGGCTACGACGGGATT
B7: CUGAUGU (DNA:RNA)
RNA: B2 RNA with G25C, A26U, U28A
DNA 1: CAATCTGAATTCCGGTCTCCC
DNA 2: TGGTGGCTACGACGGGATT
B8: UUGCAUA (DNA:RNA)
RNA: B1 RNA with A25U, U27G, C30U, C31A
DNA 1: CAATCTGAATTCCGGTCTCCC
DNA 2: TGGTGGCTACGACGGGATT
B9: GUGCAUG (DNA:RNA)
RNA: B1 RNA with A25G, U27G, C30U, C31G
DNA 1: CAATCTGAATTCCGGTCTCCC
DNA 2: TGGTGGCTACGACGGGATT
B10: UUGCAUC (DNA:RNA)
RNA: B1 RNA with A25U, U27G, C30U
DNA 1: CAATCTGAATTCCGGTCTCCC
DNA 2: TGGTGGCTACGACGGGATT
B11: GUGCAUC (DNA:RNA)
RNA: B1 RNA with A25G, U27G, C30U
DNA 1: CAATCTGAATTCCGGTCTCCC
DNA 2: TGGTGGCTACGACGGGATT
B12: UUGCAAA (DNA:RNA)
RNA: B1 RNA with A25U, U27G, C30A, C31A
DNA 1: CAATCTGAATTCCGGTCTCCC
DNA 2: TGGTGGCTACGACGGGATT
B13: GUGCAAG (DNA:RNA)
RNA: B1 RNA with A25G, U27G, C30A, C31G
DNA 1: CAATCTGAATTCCGGTCTCCC
DNA 2: TGGTGGCTACGACGGGATT
B14: GUGCAUA (DNA:RNA)
RNA: B1 RNA with A25G, U27G, C30U, C31A
DNA 1: CAATCTGAATTCCGGTCTCCC
DNA 2: TGGTGGCTACGACGGGATT
B15: UUGCAAG (DNA:RNA)
RNA: B1 RNA with A25U, U27G, C30A, C31G
DNA 1: CAATCTGAATTCCGGTCTCCC
DNA 2: TGGTGGCTACGACGGGATT
B16: UUGCAUG (DNA:RNA)
RNA: B1 RNA with A25U, U27G, C30U, C31G
DNA 1: CAATCTGAATTCCGGTCTCCC
DNA 2: TGGTGGCTACGACGGGATT
B17: CCUGUAG (DNA:RNA)
RNA: B1 RNA with A25C, U26C, C28G, A29U, C30A, C31G
DNA 1: CAATCTGAATTCCGGTCTCCC
DNA 2: TGGTGGCTACGACGGGATT
B18: UCGAGAU (DNA:RNA)
RNA: B2 RNA with G25U, A26C, U28A, U29G, G30A
DNA 1: CAATCTGAATTCCGGTCTCCC
DNA 2: TGGTGGCTACGACGGGATT
B19: UGCACGU (DNA:RNA)
RNA: B2 RNA with G25U, A26G, G27C, U28A, U29C
DNA 1: CAATCTGAATTCCGGTCTCCC
DNA 2: TGGTGGCTACGACGGGATT
B20: UGCACCC (DNA:RNA)
RNA: B1 RNA with A25U, U26G, U27C, C28A, A29C
DNA 1: CAATCTGAATTCCGGTCTCCC
DNA 2: TGGTGGCTACGACGGGATT
B21: UGCACCG (DNA:RNA)
RNA: B1 RNA with A25U, U26G, U27C, C28A, A29C, C31G
DNA 1: CAATCTGAATTCCGGTCTCCC
DNA 2: TGGTGGCTACGACGGGATT
B22: CUGCACG (DNA:RNA)
RNA: B1 RNA with A25C, U27G, C31G
DNA 1: CAATCTGAATTCCGGTCTCCC
DNA 2: TGGTGGCTACGACGGGATT
B23: CUGCACC (DNA:RNA)
RNA: B1 RNA with A25C, U27G
DNA 1: CAATCTGAATTCCGGTCTCCC
DNA 2: TGGTGGCTACGACGGGATT
B24: UGCCACG (DNA:RNA)
RNA: B1 RNA with A25U, U26G, U27C, C31G
DNA 1: CAATCTGAATTCCGGTCTCCC
DNA 2: TGGTGGCTACGACGGGATT

Target: T1, RBFOX1 RRM (Homo sapiens, UniProt Q9NWB1 109-208)
T1 sequence: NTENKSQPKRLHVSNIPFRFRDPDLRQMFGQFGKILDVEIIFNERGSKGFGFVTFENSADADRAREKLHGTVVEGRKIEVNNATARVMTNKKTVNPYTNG
Experiment: EMSA; HiTS-Eq, 1 nM pool, 10 min; buffer printed only for the single-RNA assays: 10 mM Tris pH 7.5, 150 mM NaCl, 3.4 mM EDTA, 0.001% NP-40, 30 C
Details: tags: His6 N-terminal (pET28a); label: 5' 32P
How it was run: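 Purified RbFox RRM (wild type or mutant) was equilibrated for 10 min in 50 µL with 1 nM of a 5′-radiolabelled pool of RNA with 7 randomized nucleotides, its flanks annealed to DNA oligonucleotides, across increasing protein concentrations. Free RNA was separated by 8% native PAGE, excised, reverse-transcribed, PCR-barcoded and sequenced on an Illumina HiSeq 2500. Relative association constants came from read-count changes of each variant against the control reaction, normalised to the cognate motif.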

Binder	binding signal
B1	0.00129 KA relative to UGCAUGU
B2	0.0179 KA relative to UGCAUGU
B3	0.00177 KA relative to UGCAUGU
B4	0.000641 KA relative to UGCAUGU
B5	0.00223 KA relative to UGCAUGU
B6	0.00658 KA relative to UGCAUGU
B7	0.0201 KA relative to UGCAUGU
B8	0.0139 KA relative to UGCAUGU
B9	1 KA relative to UGCAUGU
B10	0.022 KA relative to UGCAUGU
B11	0.0315 KA relative to UGCAUGU
B12	0.0109 KA relative to UGCAUGU
B13	0.0274 KA relative to UGCAUGU
B14	0.0221 KA relative to UGCAUGU
B15	0.0333 KA relative to UGCAUGU
B16	1 KA relative to UGCAUGU
B17	0.00969 KA relative to UGCAUGU
B18	0.00776 KA relative to UGCAUGU
B19	0.514 KA relative to UGCAUGU
B20	0.0142 KA relative to UGCAUGU
B21	0.0145 KA relative to UGCAUGU
B22	0.616 KA relative to UGCAUGU
B23	0.0128 KA relative to UGCAUGU
B24	0.0198 KA relative to UGCAUGU
